# Sampled rows, rich in hits. Any-hit rate of the full collection: about 7.3%.
# SMN2 splice up = qHTS Assay for Enhancers of SMN2 Splice Variant Expression. Potency, µM (series often up to 46.1 µM), inactives show top-dose activity change, positive = activation, most hits filed as activators. HEK293 SMN2-luciferase splicing reporter, luminescence, 30-36 h. 2.8% of 210,000 active; also: % of control where 0% means no effect; nearly all actives have a fitted effect of over 55% in size
#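 qHTS luciferase splicing reporter: luminescence rises when SMN2 exon 7 is included in transfected HEK293 cells. Compound exposure lasted 30-36 h at 37C, with 4.5 mM final sodium butyrate as control, followed by a ONE-Glo read.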
# ELG1 genotoxic = qHTS screen for small molecules that induce genotoxicity in human embryonic kidney (HEK293T) cells expressing luciferase-tagged ELG1. HEK293T ELG1-luciferase reporter, luminescence, 16 h. Potency, µM (titrated, usually from 46 µM), without a hit: at the top dose activity change, positive = activation, hits mostly activators. 1.3% of 330,000 active. AID 504466, 2011; also: % of control where 0% means no effect; nearly all actives have a fitted effect of over 60% in size
#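 Quantitative HTS format in 1536-well plates. HEK293T ELG1-luciferase reporter cells receive test compound and are incubated 16 hr at 37 °C, 5% CO2; ONE-Glo added, 30 min room temperature, then luminescence read.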
# Rab9 prom act = qHTS Assay for Rab9 Promoter Activators. 2.8% of 320,000 active. Huh7 Rab9 promoter-luciferase reporter, luminescence, 24 h. Potency, µM (doses to about 9.22 µM), inactives show at the top dose activation, negative = inhibition, hits mostly activators. AID 485297, 2010; also: % of control where 0% means no effect; nearly all actives have a fitted effect of over 60% in size
#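 Cells were plated at 1500 per well in reduced-serum medium with 10% FBS and left 2 h. Compound in DMSO was then added for 24 h at 37 °C. Reporter signal was read by luminescence after 10 min with luciferase detection reagent.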
# NPC1 prom act = qHTS Assay for NPC1 Promoter Activators; Huh7 NPC1 promoter luciferase reporter, 24 h; Potency, µM (top dose mostly 9.22 µM), without a hit: at the top dose activation, most hits filed as activators; 2.4% of 320,000 active; AID 485313, 2010; also: % of control where 0% means no effect; nearly all actives have a fitted effect of over 60% in size
#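 Stable NPC1-promoter luciferase Huh7 line; cpd (DMSO) 24 h, 37 °C, 5% CO2; Amplite luciferase reagent 10 min RT; luminescence readout. qHTS format.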
# FLuc counter = qHTS profiling assay for firefly luciferase inhibitor/activator using purifed enzyme and Km concentrations of substrates (counterscreen for miR-21 project). AID 588342, 2011. purified FLuc, Km substrates, luminescence inhibition. 6.9% of 360,000 active. Potency, µM (doses to about 57.5 µM), without a hit: at the highest dose activity change, negative = inhibition, hits mostly inhibitors;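 also: plate controls were vehicle for no effect and reference inhibitor for full effect; nearly all actives have a fitted effect of over 55% in size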
# Target sequence (P08659 whole entry, looked up): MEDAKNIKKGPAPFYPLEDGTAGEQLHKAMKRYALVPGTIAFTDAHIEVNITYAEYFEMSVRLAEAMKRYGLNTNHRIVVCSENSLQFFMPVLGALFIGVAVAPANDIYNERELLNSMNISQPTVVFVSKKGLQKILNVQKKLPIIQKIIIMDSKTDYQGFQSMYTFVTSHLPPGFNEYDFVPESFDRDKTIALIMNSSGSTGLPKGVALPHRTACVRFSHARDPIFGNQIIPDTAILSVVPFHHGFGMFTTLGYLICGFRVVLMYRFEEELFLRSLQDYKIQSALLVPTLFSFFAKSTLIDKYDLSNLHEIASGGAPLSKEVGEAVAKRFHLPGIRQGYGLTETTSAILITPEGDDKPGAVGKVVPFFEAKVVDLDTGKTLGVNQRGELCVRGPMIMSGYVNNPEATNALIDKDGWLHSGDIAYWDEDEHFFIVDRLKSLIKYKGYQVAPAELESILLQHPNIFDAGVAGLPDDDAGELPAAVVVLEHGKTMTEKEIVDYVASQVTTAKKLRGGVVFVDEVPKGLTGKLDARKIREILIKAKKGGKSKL
#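 Purified P. pyralis luciferase, 10 nM final, with Km-level 10 uM D-luciferin and 10 uM ATP in 50 mM Tris acetate pH 7.5, 10 mM Mg acetate, 0.01% Tween-20, 0.05% BSA; 6-point qHTS titration about 60 µM downward; luminescence read.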
# uPA surface inh = qHTS for Inhibitors of Cell Surface uPA Generation. cell surface uPA generation assay, qHTS. Potency, µM (doses to about 38.3 µM), inactives show top-dose activity change, negative = inhibition, hits mostly inhibitors. 0.31% of 330,000 active. AID 540303, 2011; active = well fitted inhibition curve with a large enough effect; inconclusive = small, poorly fitted or top-dose-only effect; inactive = no such curve, though single readings can be large or run the other way; tested in mouse RAW 264.7 cells; also: % is scaled to controls: 0 for no effect and ±100 for the full control effect; nearly all actives have a fitted effect of over 55% in size
# * marks the source's active call; other numbers are inactive results; ? = inconclusive; . = no result shown; ! = a repeat was not active. Unless noted, calls follow the shape of the dose curve; as a rule, active = well fitted curve in the direction sought with a large enough effect; inconclusive = small, poorly fitted or top-dose-only effect, or another doubt; inactive = no such curve, though single readings can be large; an effect the other way counts as inactive or inconclusive. Potency is read from the fitted curve at half-maximal effect.
SMILES,SMN2 splice up,ELG1 genotoxic,Rab9 prom act,NPC1 prom act,FLuc counter,uPA surface inh
Cc1ccc(NC(=O)Nc2cccc(C)n2)cc1,15.8µM*,?,23.6%,0.3%,2.39µM*,-6.0%
CCn1c(=O)cc(OCC(=O)NCCCN2CCCC2=O)c2ccccc21,.,?,-10.6%,-3.5%,-1.5%,-4.7%
CN(c1ccc(C(=O)NCCc2ccccc2)cc1)S(C)(=O)=O,14.1µM*,1.64µM*,0.631µM*,1.41µM*,5.36µM*,.
Cc1ccccc1NS(=O)(=O)c1nnc(NC(=O)c2ccc(Cl)cc2)s1,.,-0.2%,-8.0%,-8.7%,2.39µM*!,12.3%
O=C(Nc1nnc(-c2cc(Cl)ccc2Cl)o1)c1ccco1,.,?,19.4%,15.9%,6.01µM*,-5.2%
COc1ccc(-c2cccc(NS(=O)(=O)c3ccc([N+](=O)[O-])cc3)c2)nn1,.,0.6%,2.8%,2.5%,2.0%,1.7%
COc1cccc(-c2csc(NC(C)=O)n2)c1,28.2µM*,10.3µM*,3.98µM*,3.98µM*,15.1µM*,-12.1%
COc1ccc(/C=N/Nc2cc(C)nc3ccccc23)cc1,.,?,-1.8%,13.0%,?,-13.8%
C/C(=N\NC(=O)c1c(Br)c(C)nn1C)c1cccc(NC(=O)c2ccccc2C)c1,-2.7%,0.7%,-4.7%,1.5%,12µM*,-3.2%
CC(=O)c1ccc(N2CCN(C(=O)c3ccco3)CC2)c(F)c1,2.82µM*,?,?,?,-22.9%,0.4%
CCc1cnc2c(c1SCC(=O)c1ccc(Cl)cc1)c(=O)n(C)c(=O)n2C,.,.,.,.,2.3%,.
CC1=C(c2ccc(Cl)cc2)S(=O)(=O)N=C1N1CCN(c2cccc(C(F)(F)F)c2)CC1,.,.,.,.,-12.3%,.
Cc1ccc(-c2csc3nc(C)n(N)c(=O)c23)o1,4.5%,16.4µM*,?,?,?,.
O=C(Nc1cccc(S(=O)(=O)N2CCCCC2)c1)c1cc2ccccc2o1,.,-9.3%,13.3%,0.4%,8.49µM*,-13.8%
CCn1c(C(=O)NCc2cc(Br)ccc2OC)cc2oc3ccccc3c21,-13.5%,.,.,.,2.6%,.
O=C(CCc1ccccc1)NC(=S)Nc1cccc(C(=O)O)c1,.,?,3.16µM*,1.41µM*,4.78µM*,0.4%
O=C(CN1C(=O)CCc2cc(Br)ccc21)Nc1ccc(OC(F)(F)F)cc1,.,.,.,.,3.0%,.
Cc1ccc(C(=O)NCCc2c[nH]c3ccccc23)s1,.,?,3.16µM*,3.55µM*,12µM*,-1.5%
O=C(NCCc1ccccc1)c1ccccc1NC(=O)C1CCCO1 (centres undefined),3.55µM*,?,1.26µM*,1.41µM*,?,-2.1%
COc1cccc(-c2nc(NCCc3c[nH]c4ccc(OC)cc34)c3ccccc3n2)c1,23.5%,.,.,.,.,.
Cc1ccc(NC2=CC(=O)CCC2)cc1C,-12.9%,-0.1%,-3.2%,1.7%,0.2%,-5.0%
CCN(CC)c1cc(C)c2cc(NC(=O)c3cccs3)ccc2n1,-15.0%,-10.1%,1.9%,-2.8%,?,4.0%
COc1ccccc1/C=C\C=N\NC(=O)CCn1nnc2ccccc21,9.7%,-3.2%,-2.9%,7.6%,-17.8%,-11.2%
CC(C)Oc1cccc(C(=O)NC(=S)Nc2ccccc2)c1,11.2µM*,?,3.16µM*,?,2.39µM*,-1.4%
CSCCC(=O)N1CCCC(CNC(=O)c2ccc(-c3ccccc3)cc2)C1 (centres undefined),-14.1%,-2.2%,0.2%,-1.9%,12µM*,?
COCCn1c(-c2ccccc2)nc2oc3ccccc3c(=O)c2c1=O,-1.9%,-0.9%,4.2%,-3.7%,3.3%,3.1%
c1cncc(CNc2ncnc3sc4c(c23)CCC4)c1,.,-14.7%,-4.2%,2.7%,-5.2%,3.7%
O=C(O)COc1ccc(/C=C/C(=O)c2ccc(C3CCCCC3)cc2)cc1,.,2.9%,?,?,0.379µM*,-15.6%

# From PubChem BioAssay
